# Source: PubChem
# Most compounds without a hit are left out; they make up all but 5.7% or so of the library.
# PI4K2A inh – inhibitors of human PI4K2A; activity change, negative = inhibition, % at 76.9 µM; purified PI4K2A, ADP-Glo luminescence, 1 h; hits give low values; 420,000 tested, 0.13% active; in the data active means activity change below about -50%; inconclusive means mostly about -30% to -49%;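 further: -100% = wells without enzyme as full effect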
# Target sequence (Q9BTU6 whole entry, looked up): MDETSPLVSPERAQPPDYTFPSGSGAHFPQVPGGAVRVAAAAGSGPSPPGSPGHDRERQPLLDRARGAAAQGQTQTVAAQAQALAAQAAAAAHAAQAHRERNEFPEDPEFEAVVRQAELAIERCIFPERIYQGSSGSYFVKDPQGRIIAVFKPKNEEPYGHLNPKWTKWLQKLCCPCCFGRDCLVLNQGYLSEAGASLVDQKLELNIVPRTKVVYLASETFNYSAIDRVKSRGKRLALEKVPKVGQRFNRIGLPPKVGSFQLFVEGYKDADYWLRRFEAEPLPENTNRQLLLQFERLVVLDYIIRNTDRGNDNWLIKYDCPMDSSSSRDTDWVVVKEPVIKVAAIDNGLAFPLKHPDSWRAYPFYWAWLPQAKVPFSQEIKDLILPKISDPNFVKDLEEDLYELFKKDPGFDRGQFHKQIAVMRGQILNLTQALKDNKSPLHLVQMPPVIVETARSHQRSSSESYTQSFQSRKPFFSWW
#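 ADP-Glo luminescence measured ADP generated by PI4K2A enzyme (4 ug/mL before mixing) with 1.2 mM PI substrate (pre-mix) and 300 microM ATP (pre-mix). Tris pH7.5 buffer with MgCl2, Triton X-100; 1 h reaction at ambient temperature.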
# A549 tox – counter-screen for Nrf2 inhibitors: cytotoxicity in A549 cells | Potency, µM (series often up to 46 µM), for inactives: at the highest dose activity change, negative = cytotoxicity, actives largely listed as inhibitors | A549 ARE-Fluc cells, CellTiter-Fluor viability, 18-24 h | 390,000 tested, 0.16% active; further: potency means the concentration at half of the fitted maximal effect
#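 A549 ARE-Fluc cells in 5% FBS OPTI-MEM, 5000 cells/well, rested 2 h then exposed to compounds in concentration-response for 18-24 h at 37 °C. Viability by CellTiter-Fluor fluorescence (Ex 405/Em 525) after 30 min; luciferase luminescence (BugLite, 15 min, RT) read afterwards.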
# KB-3-1 cytotox – kills parental KB-3-1 adenocarcinoma cells | 400,000 tested, 1.4% active | Potency, µM (titrated, usually from 46.1 µM), most hits filed as cytotoxic | KB-3-1 viability, CellTiter-Glo ATP luminescence, 72 h; further: potency means the concentration at half of the fitted maximal effect; nearly all actives have a fitted effect of over 60% in size
#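 Using CellTiter-Glo luminescence, growth of non-resistant KB-3-1 adenocarcinoma cells is assessed 72 h after pin-tool compound addition at 37 °C. Normalized responses across the concentration series yield fitted curves.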
# Nrf2 block – blocks Nrf2 signaling | A549 ARE-Fluc reporter, luciferase luminescence, 18-24 h | Potency, µM (top dose mostly 46 µM), for inactives: top-dose activity change, negative = inhibition, usual class: inhibitors | 360,000 tested, 2.1% active | AID 504444; further: potency means the concentration at half of the fitted maximal effect; nearly all actives have a fitted effect of over 60% in size
#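 In this cell-based qHTS, ARE-driven firefly luciferase in A549 cells reports Nrf2 activity; the luminescent signal after BugLite lysis is the measured value, with a prior CellTiter-Fluor read for cell health.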
# Giardia killer – kills Giardia lamblia; Giardia lamblia trophozoite viability; activity change, % at 7.66 µM, hits read low; 340,000 tested, 0.15% active; AID 540267; in the data active means activity change below about -80%; inconclusive means between about -30% and that limit;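 further: parasites exposed to compound for two days anaerobically before the ATP read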
#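 Killing of trophozoites was scored by loss of ATP luminescence after a 48 hrs anaerobic exposure to compounds at 37 deg C, using 100 cells per well.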
# KB-V1 cytotox – KB-V1 MDR subline cytotoxicity; KB-V1 MDR cells viability, CellTiter-Glo, 72 h; 400,000 tested, 3.4% active; Potency, µM (titrated, usually from 46.1 µM), actives largely listed as cytotoxic; AID 1347076; further: potency means the concentration at half of the fitted maximal effect; nearly all actives have a fitted effect of over 60% in size
#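 KB-V1 MDR subline cells in DMEM (phenol-red free, 10% FBS) exposed to compounds in qHTS concentration series for 72 h at 37 degrees C. Viability read by CellTiter-Glo luminescence; concentration-effect curves fitted after normalization and correction.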
# Active calls of the source: *; i = inactive; ? = inconclusive; / = not tested or not shown. Unless noted, the call rests on the fitted dose curve; in most records, active means well fitted curve in the direction sought with a large enough effect; inconclusive means small, poorly fitted or top-dose-only effect, or another doubt; inactive means no such curve, though single readings can be large; an effect the other way counts as inactive or inconclusive. Unless noted, on the % scale 0 is the no-effect control and ±100 the full control effect.
SMILES,PI4K2A inh,A549 tox,KB-3-1 cytotox,Nrf2 block,Giardia killer,KB-V1 cytotox
Cc1nc(NCCN2CCOCC2)c2oc3ccccc3c2n1,4.3,-4.3%,i,-8.5%,-1.8,i
O=C(Nc1cccc([N+](=O)[O-])c1)c1[nH]ncc1Cl,-9.0,11.8%,i,?,19.8,23.1µM*
COc1ccc(N2C(=O)CSC23C(=O)N(CC(=O)NC2CCCCC2)c2ccccc23)cc1 (stereo not drawn),7.3,-1.9%,/,-0.7%,/,/
CCC1CCc2sc(C(=O)NCC(c3ccc(OC)cc3)N3CCCC3)cc2C1 (stereo not drawn),-0.4,-13.9%,?,12.5%,-2.1,9.2µM*
Cc1ccn2c(Nc3ccccc3C)c(-c3ccccn3)nc2c1,-5.5,?,?,?,24.0,?
CCc1cccc(NC(=O)c2ccc(CNS(=O)(=O)c3ccc4c(c3)C(C)(C)C(=O)N4C)cc2)c1,1.5,-20.9%,/,16.4µM*,/,/
CCOc1ccc(CCNC(=O)c2cc3sccc3n2Cc2ccccc2)cc1OCC,1.1,/,/,/,/,/
CCOc1ccc(NC(=O)CN2CCN(S(=O)(=O)c3ccc(OC)cc3)CC2)cc1,1.2,-0.3%,i,-23.6%,/,i
CCOc1[nH]c(/N=C/c2ccc(OC)cc2)c(C#N)c1C#N,/,-1.5%,i,-3.5%,-1.4,i
O=C(Nc1ccc(-n2nncc2-c2ccco2)cc1)c1cccc(F)c1,-10.2,-1.2%,i,/,-2.8,16.4µM*
CCN(CC)C(=O)CC[C@H]1CC[C@]2(CCCN(Cc3ccc(Br)cc3)C2)O1,-0.8,/,/,/,/,/
CCN(CC)C(=O)COn1c(SCC(=O)N(CC)CC)nc2ccccc2c1=O,4.0,-13.9%,i,10.2%,9.0,16.4µM*
O=C(Nc1cccc([N+](=O)[O-])c1)c1ccc2c(c1)OCCO2,1.8,-12.6%,?,-9.4%,-16.5,20.6µM*
COc1ccc(C(C(=O)NC2CCCCC2)N(C(=O)CCl)c2cccc(Cl)c2)cc1 (stereo not drawn),23.4,?,18.4µM*,?,1.9,16.4µM*
COc1cccc(NC(CNS(=O)(=O)c2ccc(C)cc2)c2ccccc2)c1 (stereo not drawn),-0.8,-16.8%,?,?,/,18.4µM*
CC(C)C[C@H]1COc2cccc(N3CCCC3)c2S(=O)(=O)N1C,1.4,/,/,/,/,/
CSc1ccccc1NC(=O)CSc1nnnn1-c1ccccc1SC,2.3,1.8%,i,6.3%,-6.4,i
Cc1cc(C)n(CC(=O)NC2CCCc3c2cnn3-c2ccc(C)c(C)c2)n1 (stereo not drawn),-2.3,-0.1%,i,?,-4.3,i
COc1ccccc1CCNC(=O)C(C)Sc1nc(-c2ccccc2)cc(C(F)(F)F)n1 (stereo not drawn),1.5,-8.0%,i,-18.1%,/,i
CC(C)(C)OC(=O)N1CCC[C@H]1c1nnc(SCc2ccccc2F)o1,3.2,-3.5%,i,2.3%,-20.5,i
CCOc1ccc(CCNC(=O)CN2C(=O)COc3ccc(S(=O)(=O)N4CCC(C)CC4)cc32)cc1,-7.5,-6.8%,?,0.6%,/,?
CCOC(=O)N1CCC(N(C(=O)Nc2cccc(OC)c2)C(C)CC)CC1 (stereo not drawn),1.9,0.5%,i,?,12.5,18.4µM*
CCn1c(-c2ccc(N(C)C)cc2)nc2ccccc21,-5.1,-19.3%,13µM*,?,-29.3,16.4µM*
Nc1nn(-c2ccccc2)c(N)c1N=Nc1ccc2c(c1)OCO2,4.4,14.6µM*,7.31µM*,-10.3%,7.5,3.26µM*
CCc1ccc2nc(-c3cccc(C)c3)nc(SCC(=O)NCC3CCCO3)c2c1 (stereo not drawn),3.1,-7.1%,i,1.1%,4.0,2.59µM*
CCN(C(=O)[C@@H](C1CC1)[C@@H](O)c1ccc(C(C)=O)cc1)c1ccccc1,-2.6,/,/,/,/,/
